Where a chain is given by its changes, count along the chain named. The full ranking holds about 16,000 sequences; the median of “ka relative to ugcaugu” is about 0.0091, and the highest 2% start at about 0.032. For the sample, the highest values were picked, then their nearest neighbours and some sequences at random.
T1: RBFOX1 RRM (Homo sapiens, UniProt Q9NWB1 109-208)
T1 sequence: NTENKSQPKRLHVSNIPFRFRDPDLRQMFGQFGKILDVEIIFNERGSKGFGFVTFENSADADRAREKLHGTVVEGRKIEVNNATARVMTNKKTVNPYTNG

B1: AGAAAUU (DNA:RNA)
RNA: GGGAGACCGGAAUUCAGAUUGUCCAGAAAUUUUAAAUCCCGUCGUAGCCACCA
DNA 1: CAATCTGAATTCCGGTCTCCC
DNA 2: TGGTGGCTACGACGGGATT
B2: UCAAUAA (DNA:RNA)
RNA: B1 RNA with A25U, G26C, A29U, U30A, U31A
DNA 1: CAATCTGAATTCCGGTCTCCC
DNA 2: TGGTGGCTACGACGGGATT
B3: ACAGCAG (DNA:RNA)
RNA: B1 RNA with G26C, A28G, A29C, U30A, U31G
DNA 1: CAATCTGAATTCCGGTCTCCC
DNA 2: TGGTGGCTACGACGGGATT
B4: CUCGUGG (DNA:RNA)
RNA: GGGAGACCGGAAUUCAGAUUGUCCCUCGUGGUUAAAUCCCGUCGUAGCCACCA
DNA 1: CAATCTGAATTCCGGTCTCCC
DNA 2: TGGTGGCTACGACGGGATT
B5: GUCGGGC (DNA:RNA)
RNA: B4 RNA with C25G, U29G, G31C
DNA 1: CAATCTGAATTCCGGTCTCCC
DNA 2: TGGTGGCTACGACGGGATT
B6: GGGGCGC (DNA:RNA)
RNA: B4 RNA with C25G, U26G, C27G, U29C, G31C
DNA 1: CAATCTGAATTCCGGTCTCCC
DNA 2: TGGTGGCTACGACGGGATT
B7: CUGGGCU (DNA:RNA)
RNA: B4 RNA with C27G, U29G, G30C, G31U
DNA 1: CAATCTGAATTCCGGTCTCCC
DNA 2: TGGTGGCTACGACGGGATT
B8: GGGCGCU (DNA:RNA)
RNA: B1 RNA with A25G, A27G, A28C, A29G, U30C
DNA 1: CAATCTGAATTCCGGTCTCCC
DNA 2: TGGTGGCTACGACGGGATT
B9: CGGGCGC (DNA:RNA)
RNA: B4 RNA with U26G, C27G, U29C, G31C
DNA 1: CAATCTGAATTCCGGTCTCCC
DNA 2: TGGTGGCTACGACGGGATT
B10: CGGCUAG (DNA:RNA)
RNA: B4 RNA with U26G, C27G, G28C, G30A
DNA 1: CAATCTGAATTCCGGTCTCCC
DNA 2: TGGTGGCTACGACGGGATT
B11: UGGGCUU (DNA:RNA)
RNA: B1 RNA with A25U, A27G, A28G, A29C
DNA 1: CAATCTGAATTCCGGTCTCCC
DNA 2: TGGTGGCTACGACGGGATT
B12: GGCUAGU (DNA:RNA)
RNA: B1 RNA with A25G, A27C, A28U, U30G
DNA 1: CAATCTGAATTCCGGTCTCCC
DNA 2: TGGTGGCTACGACGGGATT
B13: GGGCUUG (DNA:RNA)
RNA: B1 RNA with A25G, A27G, A28C, A29U, U31G
DNA 1: CAATCTGAATTCCGGTCTCCC
DNA 2: TGGTGGCTACGACGGGATT
B14: GGGGGGC (DNA:RNA)
RNA: B4 RNA with C25G, U26G, C27G, U29G, G31C
DNA 1: CAATCTGAATTCCGGTCTCCC
DNA 2: TGGTGGCTACGACGGGATT
B15: GGGCUAG (DNA:RNA)
RNA: B4 RNA with C25G, U26G, C27G, G28C, G30A
DNA 1: CAATCTGAATTCCGGTCTCCC
DNA 2: TGGTGGCTACGACGGGATT
B16: UGGGGCU (DNA:RNA)
RNA: B1 RNA with A25U, A27G, A28G, A29G, U30C
DNA 1: CAATCTGAATTCCGGTCTCCC
DNA 2: TGGTGGCTACGACGGGATT

target: T1, RBFOX1 RRM; test: EMSA; HiTS-Eq, 1 nM pool, 10 min; buffer printed only for the single-RNA assays: 10 mM Tris pH 7.5, 150 mM NaCl, 3.4 mM EDTA, 0.001% NP-40, 30 C; conditions: tags: His6 N-terminal (pET28a); label: 5' 32P
In short: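 A pool of RNA with 7 randomized nucleotides, 5′-radiolabelled and with DNA-annealed flanks, was equilibrated at 1 nM for 10 min in 50 µL with purified RbFox RRM, wild type or mutant, across increasing protein concentrations. Free RNA was separated by 8% native PAGE, excised, reverse-transcribed, barcoded by PCR and sequenced. Relative association constants were obtained from read-count changes of each RNA species versus the control reaction and normalised to the cognate motif.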

Binder | binding signal
B1 | 0.00368 KA relative to UGCAUGU
B2 | 0.00079 KA relative to UGCAUGU
B3 | 0.00511 KA relative to UGCAUGU
B4 | 0.00654 KA relative to UGCAUGU
B5 | 0.0126 KA relative to UGCAUGU
B6 | 0.0421 KA relative to UGCAUGU
B7 | 0.0227 KA relative to UGCAUGU
B8 | 0.0216 KA relative to UGCAUGU
B9 | 0.0268 KA relative to UGCAUGU
B10 | 0.02 KA relative to UGCAUGU
B11 | 0.0356 KA relative to UGCAUGU
B12 | 0.0239 KA relative to UGCAUGU
B13 | 0.0531 KA relative to UGCAUGU
B14 | 0.0272 KA relative to UGCAUGU
B15 | 0.0339 KA relative to UGCAUGU
B16 | 0.0267 KA relative to UGCAUGU

From article PMC9911399, “Two distinct binding modes provide the RNA-binding protein RbFox with extraordinary sequence specificity”
